{"source": "PubChem BioAssay AID463173", "about": "(ICCB-Longwood Screening Facility, Harvard Medical School, 2010)", "note": "“And” between values parts separate entries of the source, which are not always exact repeats. Equal entries are not always repeated. The campaign covered roughly 52,000 compounds. About 4,300 (8.3%) were called active. Rule as the data show it: active = survival mostly below about 52% (no sharp cut-off); inactive = mostly above about 56%. Only a selection was taken, and actives are over-represented in it overall. More than one record can exist for a structure, and the calls need not agree.", "data": [{"tested_on": "DeltatarO mutant", "experiment": "S. aureus survival, RN4220 and DeltatarO strains – OD600, teichoic acid synthesis inhibitors, primary screen (AID 463173)", "settings": "S. aureus RN4220 wild type/DeltatarO growth, OD600, 18 h, stronger effect = lower value, screened at 18.75 µg/mL (by protocol)", "values": [{"smiles": "Cc1cc(C)nc(-n2nc(C)c3c2N(Cc2ccccc2F)C(=O)CC3c2ccc(Cl)cc2)n1", "note": "(stereo not drawn)", "survival": "100% (inactive)"}, {"smiles": "Cc1ccc2nc(Cl)c3cc(C(=O)NC4CCC(C)CC4)sc3c2c1", "note": "(stereo not drawn)", "survival": "57% (inactive)"}, {"smiles": "COc1ccc(-n2ncc(C(=O)NCc3ccco3)c2C2CCN(C(=O)OC(C)(C)C)CC2)cc1", "survival": "83% (inactive)"}, {"smiles": "CCNC(=O)C1CCCN(c2ncnc3onc(C)c23)C1", "note": "(stereo not drawn)", "survival": "101% (inactive)"}, {"smiles": "CCN(CCCNC(=O)CSc1cc(=O)n(CC)c2ccccc12)c1ccccc1", "survival": "53% (inactive)"}, {"smiles": "COc1ccc(C)cc1NC(=O)C(CCSC)NS(=O)(=O)c1ccc2c(c1)oc(=O)n2C", "note": "(stereo not drawn)", "survival": "95% (inactive)"}, {"smiles": "Nc1ccc2oc(-c3ccccc3Br)nc2c1", "survival": "87% (inactive) and 39% (active)"}, {"smiles": "COc1ccc(CNC(=O)C(=O)Nc2cccc(C)c2C)cc1", "survival": "61% (inactive)"}, {"smiles": "O=C1CCCC/C1=N\\Nc1ccc(N2CCCCC2)cc1", "survival": "90% (inactive)"}, {"smiles": "COc1ccc(NC(=O)c2nc(S(=O)(=O)Cc3ccc(C)cc3)ncc2Cl)cc1", "survival": "32% (active)"}, {"smiles": "Cc1ccc2[nH]c(=O)c(CN(Cc3ccccc3)C(=O)c3ccco3)cc2c1", "survival": "103% (inactive)"}, {"smiles": "CSc1oc(-c2ccc(F)cc2)nc1S(=O)(=O)c1ccc(Br)cc1", "survival": "41% (active)"}, {"smiles": "CCOC(=O)c1oc2c(c1C)-c1nn(Cc3cccc(Cl)c3)cc1CC2", "survival": "53% (inactive)"}, {"smiles": "COc1ccccc1N1CCN(S(=O)(=O)c2ccc(-c3coc(C)n3)cc2)CC1", "survival": "71% (inactive)"}, {"smiles": "CCOC(=O)c1sc(NC(=O)C(C)Oc2ccc(OC)cc2)c(C(=O)OCC)c1C", "note": "(stereo not drawn)", "survival": "73% (inactive)"}, {"smiles": "COc1cccc(OCc2nc3ccccc3n2CCOc2ccc(C)cc2)c1", "survival": "36% (active)"}, {"smiles": "CCOc1cc(CN2CCN(S(=O)(=O)c3ccc(C)cc3)CC2)ccc1OC", "survival": "171% (inactive)"}, {"smiles": "COc1cccc(-n2c(=O)c3c(C)c(C(=O)N(C)C)sc3n(Cc3cccc(C)c3)c2=O)c1", "survival": "37% (active)"}, {"smiles": "Cc1cc(C)nc(NCC(C)c2ccccc2)n1", "note": "(stereo not drawn)", "survival": "81% (inactive)"}, {"smiles": "COc1ccc(OC)c(NC(=O)c2ccc3c(c2)c(C)c(C)n3Cc2ccc(F)cc2)c1", "survival": "122% (inactive)"}, {"smiles": "Cc1ccc(Nc2nc(Nc3ccc(C)c(C)c3)nc(N3CCOCC3)n2)cc1C", "survival": "34% (active)"}, {"smiles": "Cc1cc(=O)[nH]c2c(C)c(Cl)ccc12", "survival": "93% (inactive)"}, {"smiles": "CCOC(=O)c1cc(-c2ccccc2)n(-c2cccc(C(=O)Nc3cc(OC)cc(OC)c3)c2)c1C", "survival": "81% (inactive)"}, {"smiles": "O=C1CC(c2nc3ccccc3n2CCC2CCCCC2)CN1c1ccccc1Cl", "note": "(stereo not drawn)", "survival": "21% (active)"}, {"smiles": "COc1ccc(OCC(=O)Nc2ccc(-c3nc4ncccc4o3)cc2)cc1", "survival": "84% (inactive)"}, {"smiles": "Cc1ccc(Cl)cc1-n1ncc2c(NC3CCCCC3)ncnc21", "survival": "54% (inactive)"}, {"smiles": "Cc1ccc(C)c(N2CCN(c3nc4ccc(C)cc4nc3-n3nc(C)cc3C)CC2)c1", "survival": "102% (inactive)"}, {"smiles": "Oc1ccc(CNc2ccccc2Cl)c2cccnc12", "survival": "115% (inactive)"}, {"smiles": "CC(=O)c1ccc(NC(=O)Cn2cc(S(=O)(=O)Cc3cccc(Cl)c3)c3ccccc32)cc1", "survival": "113% (inactive)"}, {"smiles": "Cc1ccccc1CNC(=O)c1oc2c(c1C)-c1nn(Cc3ccc(Cl)cc3)cc1CC2", "survival": "73% (inactive)"}, {"smiles": "COc1ccc(Cn2c(SCC(=O)NCc3ccccc3)nc3ccccc32)cc1", "survival": "117% (inactive)"}, {"smiles": "COC(=O)c1ccc(NC(=O)C(=O)NCCc2sc3nc(-c4ccc(OC)cc4)nn3c2C)cc1", "survival": "83% (inactive)"}, {"smiles": "COc1cc(C2c3c(-c4cc(C)ccc4O)n[nH]c3C(=O)N2Cc2ccco2)cc(OC)c1OC", "note": "(stereo not drawn)", "survival": "66% (inactive)"}, {"smiles": "Cc1c(Cl)cccc1-n1ncc(C(=O)N2CCOCC2)c1C1CCN(C(=O)OC(C)(C)C)CC1", "survival": "103% (inactive)"}, {"smiles": "CN(C)c1ccc(/C=C(\\C#N)c2nc(-c3ccc(Cl)c(Cl)c3)cs2)cc1", "survival": "76% (inactive)"}, {"smiles": "Cc1cccc(C(=O)N2CCc3cc(CNC(=O)CCc4ccccc4)ccc32)c1", "survival": "60% (inactive)"}, {"smiles": "COc1ccc(-n2c(SCC(=O)N3CCC(C)CC3)nc3c([nH]c4ccccc43)c2=O)cc1", "survival": "70% (inactive)"}, {"smiles": "CCc1ccc(-c2nn(CC(=O)NC3CCCCC3)c3c2cnc2ccc(C)cc23)cc1", "survival": "69% (inactive)"}, {"smiles": "CCOc1ccc(NC(=O)c2ccc(NC(=O)N3CCSc4ncccc43)cc2)cc1", "survival": "76% (inactive)"}, {"smiles": "CC1=NN(c2ccc(N)cc2)C(=O)C1", "survival": "107% (inactive)"}, {"smiles": "COc1ccc(C(=O)Nc2nnc(S(=O)(=O)N3CCN(c4ccc(C)cc4)CC3)s2)cc1", "survival": "48% (active)"}, {"smiles": "Cc1nc2c(-c3ccc(F)cc3)c(C)nn2c(C)c1CCC(=O)NCc1ccc(F)cc1", "survival": "78% (inactive)"}, {"smiles": "C=CCc1c(C)nc(SC)nc1Nc1ccc(C(=O)O)cc1", "survival": "113% (inactive)"}, {"smiles": "Cc1ccc(NC(=O)Cn2ccn(Cc3ccc(Cl)cc3)c(=O)c2=O)cc1C", "survival": "111% (inactive)"}, {"smiles": "COc1ccc(Nc2nnc(-c3cc4c(ccc5ccccc54)oc3=O)s2)cc1", "survival": "82% (inactive)"}, {"smiles": "COc1ccc(N2CCN(C(=O)c3cc4sccc4n3Cc3ccccc3)CC2)cc1", "survival": "92% (inactive)"}, {"smiles": "O=C(NCCc1csc(-c2cccc(F)c2)n1)c1ccco1", "survival": "94% (inactive)"}, {"smiles": "Cc1nn(C(=O)c2ccc(Br)cc2)c(C)c1S(=O)(=O)N1CCOCC1", "survival": "79% (inactive)"}, {"smiles": "CCc1ccc(S(=O)(=O)Nc2ccc(-c3ccc(N4CCCCCC4)nn3)cc2)cc1", "survival": "95% (inactive)"}, {"smiles": "CCOc1ccc2nc3c(cc2c1)CN(CCO)C(=Nc1cccc(OC)c1)S3", "survival": "47% (active)"}, {"smiles": "CCOc1ccc(NC(=O)C(=O)NCCc2csc(-c3ccc(C(F)(F)F)cc3)n2)cc1", "survival": "94% (inactive)"}, {"smiles": "CCS(=O)(=O)c1nc(S(=O)(=O)c2ccc(C)cc2)c(NCCCOC)s1", "survival": "97% (inactive)"}, {"smiles": "COc1cccc(CNC(=O)CCC(=O)N2CC3CCCN3c3ccccc32)c1", "note": "(stereo not drawn)", "survival": "66% (inactive)"}, {"smiles": "CC(C)C(=O)c1cn(CC(=O)NCc2cccs2)c2ccccc12", "survival": "88% (inactive)"}, {"smiles": "CCCCn1cc2c(c1-c1ccccc1Br)c(=O)n(C)c(=O)n2C", "survival": "76% (inactive)"}, {"smiles": "COc1cccc(-c2nnc3n(Cc4ccc(F)cc4)c(=O)c4ccccc4n23)c1", "survival": "84% (inactive)"}, {"smiles": "Cc1cccc(OCC(=O)Nc2ccc(S(=O)(=O)Nc3onc(C)c3C)cc2)c1C", "survival": "40% (active)"}, {"smiles": "CON(C)c1nc(OCCNC(=O)OCc2ccc(Cl)cc2Cl)nc(N(C)C)n1", "survival": "76% (inactive)"}, {"smiles": "COC(=O)CN1C(=O)CSc2ccc(S(=O)(=O)Nc3c(C)cc(C)cc3C)cc21", "survival": "101% (inactive)"}, {"smiles": "Nc1nonc1C(=O)NCCNCc1cccc(Cl)c1Cl", "survival": "65% (inactive)"}, {"smiles": "C1CCC(N2CCC(N3CCCCC3)CC2)CC1", "survival": "91% (inactive)"}, {"smiles": "Cc1cccc(Cn2c(C)c(C)c3cc(C(=O)NCc4ccco4)ccc32)c1", "survival": "94% (inactive)"}, {"smiles": "Cc1cccc(NC(=O)CCNS(=O)(=O)c2cccc3nonc23)c1", "survival": "44% (active)"}, {"smiles": "Cc1cccc(OC(=O)CSc2nnc(-c3ccc4c(c3)OCO4)o2)c1C", "survival": "72% (inactive)"}, {"smiles": "O=C(Cn1c(-c2cccs2)cc2cc(Cl)ccc21)N1CCN(c2ccccc2)CC1", "survival": "78% (inactive)"}, {"smiles": "Cc1cccc(Cn2cc(S(=O)(=O)c3cccc(C)c3)c(=O)c3cc(F)c(N4CCOCC4)cc32)c1", "survival": "76% (inactive)"}, {"smiles": "CC(C)(C)NS(=O)(=O)c1ccc2nc(NC(=O)c3cccnc3)sc2c1", "survival": "86% (inactive)"}, {"smiles": "CCN1CCN(c2cc(C)c3cc(NC(=O)/C=C/c4cccc(OC)c4OC)ccc3n2)CC1", "survival": "43% (active)"}, {"smiles": "N#Cc1c(C(F)(F)F)cc(-c2cccs2)nc1SCc1ccc(F)cc1", "survival": "125% (inactive)"}, {"smiles": "Cc1ccc(S(=O)(=O)n2nc(-c3ccccc3)nc2NCc2ccccc2Cl)cc1", "survival": "85% (inactive)"}, {"smiles": "Cc1cc(NC(=O)c2oc3c(c2C)-c2[nH]ncc2CC3)ccc1Br", "survival": "3% (active)"}, {"smiles": "COc1cccc(CNC(=O)CCn2c(=O)c3cccn3c3ccc(F)cc32)c1OC", "survival": "59% (inactive)"}, {"smiles": "COC(=O)C(C)Sc1cc(C)c2ccccc2n1", "note": "(stereo not drawn)", "survival": "76% (inactive)"}, {"smiles": "Cc1cccc(CN2CCC(CNC(=O)c3c(C)oc4ncnc(N5CCCCC5)c34)CC2)c1", "survival": "77% (inactive)"}, {"smiles": "COC(=O)c1ccc(C2c3c(-c4ccc(Br)cc4)n[nH]c3C(=O)N2c2ccc(Cl)cc2)cc1", "note": "(stereo not drawn)", "survival": "93% (inactive)"}, {"smiles": "COc1ccccc1-c1noc(-c2ccc(N3CCOCC3)c([N+](=O)[O-])c2)n1", "survival": "100% (inactive)"}, {"smiles": "CCOc1ccccc1CNC(=O)c1ccc2nc(CCc3ccccc3)oc2c1", "survival": "83% (inactive)"}, {"smiles": "CCOc1ccc2c(c1)c(=O)c(S(=O)(=O)c1ccc(C)cc1)cn2CC(=O)Nc1ccc(C)cc1", "survival": "66% (inactive)"}, {"smiles": "COc1ccc(C2c3cccn3CCN2S(=O)(=O)c2ccc([N+](=O)[O-])cc2)cc1", "note": "(stereo not drawn)", "survival": "69% (inactive)"}, {"smiles": "CCOC(=O)c1ccc(N2C(=O)c3[nH]nc(-c4ccc(OC)cc4)c3C2c2cccc(O)c2)cc1", "note": "(stereo not drawn)", "survival": "57% (inactive)"}, {"smiles": "O=C(CCc1ccccc1)NN1C(=O)c2ccccc2C1=O", "survival": "61% (inactive)"}, {"smiles": "CCC(Oc1ccccc1F)C(=O)Nc1c(C(=O)c2ccccc2)oc2ccccc12", "note": "(stereo not drawn)", "survival": "53% (inactive)"}, {"smiles": "CCOc1ccc(C(=O)/C=C/c2cn(CC(O)CN3CCc4ccccc43)c3ccccc23)cc1", "note": "(stereo not drawn)", "survival": "56% (inactive)"}, {"smiles": "CCCn1c(CCC(=O)Nc2ccccc2OC)nc2cccnc21", "survival": "88% (inactive)"}, {"smiles": "Cc1ccc(CCNC(=O)c2cc(C)nc3c2c(C)nn3-c2ccc(C)cc2)cc1", "survival": "25% (active)"}, {"smiles": "CCCCC(=O)N1c2ccccc2C(C)(c2ccccc2)CC1(C)C", "note": "(stereo not drawn)", "survival": "-3% (active)"}, {"smiles": "CCN1CCN(C(c2cccc(OC)c2)c2c(O)cc(C)n(Cc3ccco3)c2=O)CC1", "note": "(stereo not drawn)", "survival": "120% (inactive)"}, {"smiles": "O=C1CC(N2CCCC2)C(=O)N1c1ccccc1", "note": "(stereo not drawn)", "survival": "96% (inactive)"}, {"smiles": "CCOC(=O)c1scc(-c2ccc(C)cc2)c1S(=O)(=O)Nc1ccc(OC)c(Cl)c1", "survival": "77% (inactive)"}, {"smiles": "Oc1cccc(-c2nc(-c3cccs3)c(-c3cccs3)[nH]2)c1", "survival": "4% (active)"}, {"smiles": "Cc1ccc(-c2nc3ncccc3o2)cc1NC(=O)c1ccccc1Br", "survival": "53% (inactive)"}, {"smiles": "CCCOc1ccc(C(=O)N2CCC(c3nc4ccccc4s3)CC2)cc1", "survival": "36% (active)"}, {"smiles": "CCn1c(=O)c2cc(C(=O)NCCc3ccc(OC)c(OC)c3)sc2c2ccccc21", "survival": "42% (active)"}, {"smiles": "COc1ccc(/C=C(/C#N)c2nc(-c3ccc(-c4ccccc4)cc3)cs2)cc1", "survival": "73% (inactive)"}, {"smiles": "Cc1ccc2c(c1)N(C(=O)N1CCC(C(=O)NCc3ccccc3C)CC1)CC(C)O2", "note": "(stereo not drawn)", "survival": "74% (inactive)"}, {"smiles": "Cc1cccc(NC(=O)c2sc(-n3nc(C)c(CCC(C)C)c3C)nc2C)c1C", "survival": "62% (inactive)"}, {"smiles": "COc1ccc(C(NC(C)=O)c2ccc(OC)cc2)cc1", "survival": "77% (inactive)"}, {"smiles": "COc1cccc(-c2nnc(SCC(=O)N3c4ccccc4Sc4ccccc43)o2)c1", "survival": "35% (active)"}]}]}
